In PubChem BioAssay AID2279 (Southern Research Specialized Biocontainment Screening …, 2010):
Measured potencies and affinities stand elsewhere. Active and inactive are the calls of the source. No rule for the calls is given here.

Experiment: HIV-1 Env-mediated cell fusion inhibitors, dose response, CCR5-tropic Env (AID 2279)
Conditions: CCR5-tropic HIV-1 Env, reporter read-out; series mostly up to 50 µM

outcome, inactive:
Cc1cccc(OCC(=O)Nc2ccc(C(=O)Nc3ccccc3C(=O)O)cc2)c1C, N#Cc1c(-c2ccccc2)nc(SCC(=O)Nc2ccc(OC(F)(F)Cl)cc2)[nH]c1=O, CC(C)S(=O)(=O)C1=NSC2=NC(=O)/C(=C\c3ccc(OC(=O)c4ccco4)cc3)C(=N)N21, O=C1N/C(=N\S(=O)(=O)c2ccccc2)S/C1=C\c1cc([N+](=O)[O-])ccc1O, COc1cc(NS(=O)(=O)c2ccc(Nc3nc(-c4ccccc4)cs3)cc2)nc(OC)n1, N=C1/C(=C\c2ccc(-c3cccc(C(=O)O)c3)o2)C(=O)N=C2SC=C(c3ccccc3)N12, O=C(O)CSc1ncnc2c1sc1nc(-c3ccccc3)c3c(c12)CCC3
